Data on 157 variants can be found in a collection of fitness landscapes (doi:10.1126/science.1257360).

Sequences and labels used below:
B1: PhoQ; a variant is named by its letters at X, in order, P23837 (parent)
chain: MKKLLRLFFPLSLRVRFLLATAAVVLVLSLAYGMVALIGYSVSFDKTTFRLLRGESNLFYTLAKWENNKLHVELPENIDKQSPTMTLIYDENGQLLWAQRDVPWLMKMIQPDWLKSNGFHEIEADVNDTSLLLSGDHSIQQQLQEVREDDDDAEMTHSVAVNVYPATSRMPKLTIVVVDTIPVELKSSYMVWSWFIYVLSANLLLVIPLLWVAAWWSLRPIEALAKEVRELEEHNRELLNPATTRELTSLVRNLNRLLKSERERYDKYRTTLTDLTHSLKTPLXXLQXXLRSLRSEKMSVSDAEPVMLEQISRISQQIGYYLHRASMRGGTLLSRELHPVAPLLDNLTSALNKVYQRKGVNISLDISPEISFVGEQNDFVEVMGNVLDNACKYCLEFVEISARQTDEHLYIVVEDDGPGIPLSKREVIFDRGQRVDTLRPGQGVGLAVAREITEQYEGKIVAGESMLGGARMEVIFGRQHSAPKDE

The full ranking holds about 140,000 sequences; the median of “enrichment ratio after two sorts for PhoP signalling” is about 0, and the highest 2% start at about 11. The sample as a whole holds a higher share of the highest values than the screen did.

Variants of B1 are the subject of the assay. Description: enrichment ratio after two sorts for PhoP signalling (ratio (wild type AVST 3.29)); higher = more functional. The conditions noted are these: with PhoP (E. coli).
Take FGMP: the enrichment ratio was at most 0.25.

With MYAF, the enrichment ratio is at most 0.25. The figure for NEMS is at most 0.25; for NHMV it is at most 0.25; for NEMI it is 29. The value for SHMI was 5.85.

In the case of NEMD, the enrichment ratio is at most 0.25.

Turning to NHMI, the enrichment ratio is at most 0.25. The value for THMV was 8.19; that for NEMV was 14.8.

On to THMI, for which the enrichment ratio is 26.1. Take DIIV: the enrichment ratio was at most 0.25. DPWI: the enrichment ratio is at most 0.25.

Regarding ARSS, the enrichment ratio came out at 0.56. For the variant QLGI, the enrichment ratio was at most 0.25. The value for HQLC was at most 0.25. HNDG: the enrichment ratio is at most 0.25. For the variant HGKL, the enrichment ratio is at most 0.25. For AILC, the enrichment ratio stood at 7.86.

In the case of YTLC, the enrichment ratio worked out at 11.3. For the variant FTLC, the enrichment ratio is 6.55.

Turning to SALC, the enrichment ratio was determined as 12. With ATLC, the enrichment ratio stood at 13.2. Take YYLC: the enrichment ratio is at most 0.25. Take TKLC: the enrichment ratio came to 19.8. The figure for KQLC is at most 0.25; for HKLC it is at most 0.25; for MKLC it is at most 0.25.

Consider AYLC, for which the enrichment ratio amounted to 0.263. Turning to IILC, the enrichment ratio was at most 0.25. Regarding KVHY, the enrichment ratio is at most 0.25. RTKV: the enrichment ratio is at most 0.25. On to APDH, for which the enrichment ratio was at most 0.25. With RGMG, the enrichment ratio was at most 0.25. For the variant TDLC, the enrichment ratio stood at 11.7. For SWLC, the enrichment ratio was at most 0.25.

For ADLC, the enrichment ratio was 3.37. With SGNS, the enrichment ratio was at most 0.25. With KYLC, the enrichment ratio is at most 0.25.

For SPLC, the enrichment ratio is at most 0.25. As for SCLC, the enrichment ratio came to 12.4. As for KDLC, the enrichment ratio was at most 0.25. With DFLC, the enrichment ratio was at most 0.25. Turning to SGLC, the enrichment ratio stood at 20.7. LWLC: the enrichment ratio is at most 0.25.

As to STLC, the enrichment ratio was 13.2. HWIF: the enrichment ratio is at most 0.25. For the variant MFWN, the enrichment ratio is at most 0.25. For the variant AMSS, the enrichment ratio was 9.96.

In the case of WMWY, the enrichment ratio is at most 0.25. GTLC: the enrichment ratio came out at 10. SKKC: the enrichment ratio was at most 0.25. The figure for SNLC is 11.3; for TTLC it is 14.4; for SKLC it is 12.6.

Take TPLC: the enrichment ratio is at most 0.25. As to SRLC, the enrichment ratio was at most 0.25. The value for SFLC was 4.52; that for SLLC was 7.49. Consider SELC, for which the enrichment ratio is 20.4. Regarding SKTC, the enrichment ratio was determined as 11.1. With LTLC, the enrichment ratio is at most 0.25. Take VGMT: the enrichment ratio is at most 0.25. As for NFAS, the enrichment ratio was at most 0.25. The figure for AWLG is at most 0.25; for PRVI it is at most 0.25; for THYW it is at most 0.25.

Consider ELGT, for which the enrichment ratio was at most 0.25. The figure for FGYD is at most 0.25. The figure for EVSM is 7.73; for STNM it is 11.4; for SNRM it is at most 0.25. Take SNNY: the enrichment ratio is 8.91. In the case of YTNM, the enrichment ratio was at most 0.25. SRGY: the enrichment ratio is at most 0.25. For the variant SNGD, the enrichment ratio is at most 0.25. The value for SNNM was 13.1; that for SQNM was 1.65. Take SNGS: the enrichment ratio was found to be 9.33.

In the case of SNGM, the enrichment ratio was 15.3.

Turning to SNGY, the enrichment ratio amounted to 12.6.

Turning to SLNM, the enrichment ratio was at most 0.25. Regarding RSCE, the enrichment ratio was at most 0.25. Consider QIIS, for which the enrichment ratio is at most 0.25. Consider TQLR, for which the enrichment ratio is 2.23.

For the variant LNRD, the enrichment ratio turned out to be 0.657. Take EFTP: the enrichment ratio is at most 0.25. NIED: the enrichment ratio was at most 0.25. Take HGTL: the enrichment ratio was 6.22. MTCK: the enrichment ratio was at most 0.25. The value for SECM was 38.2. With SDCM, the enrichment ratio came out at 17.2. With SVCK, the enrichment ratio is 9.8.

In the case of SVCE, the enrichment ratio is 2.84. In the case of MTCM, the enrichment ratio was determined as 12.2. As to MHCM, the enrichment ratio is at most 0.25. As for SVCM, the enrichment ratio came to 14.2. In the case of FDCM, the enrichment ratio is at most 0.25. As for SPCM, the enrichment ratio is at most 0.25.

As to SRCM, the enrichment ratio stood at 9.77. The value for SYCM was at most 0.25; that for KPWY was at most 0.25. With TYSW, the enrichment ratio was at most 0.25. HHAG: the enrichment ratio is at most 0.25.

IFAS: the enrichment ratio was at most 0.25. For MQIG, the enrichment ratio was at most 0.25.

As for RTCM, the enrichment ratio was at most 0.25.

Turning to YTCM, the enrichment ratio was 11.5. As to SLCM, the enrichment ratio came to 16.9.

Turning to LTCM, the enrichment ratio was at most 0.25.

Consider WLCM, for which the enrichment ratio is at most 0.25. Take ITCM: the enrichment ratio was 1. With STCM, the enrichment ratio was 13.3. Regarding FTCM, the enrichment ratio turned out to be 7.68. The figure for TTCM is 24.5. Take NTCM: the enrichment ratio is at most 0.25. YHCM: the enrichment ratio was at most 0.25. With PLCM, the enrichment ratio was at most 0.25. As to RMAR, the enrichment ratio was at most 0.25. With LPWH, the enrichment ratio is at most 0.25. Consider KMFP, for which the enrichment ratio was at most 0.25. The figure for IDIW is at most 0.25; for DRHH it is at most 0.25.

Turning to ITAF, the enrichment ratio is at most 0.25. On to NAMN, for which the enrichment ratio is at most 0.25. The figure for YANV is at most 0.25; for TAMG it is 17.2. The value for TANV was 17.9.

For the variant TAVG, the enrichment ratio is at most 0.25.

Take KATV: the enrichment ratio is at most 0.25. YATV: the enrichment ratio was at most 0.25. For TAVC, the enrichment ratio came out at 1.35.

On to TAMN, for which the enrichment ratio stood at 59.7. Regarding KAMN, the enrichment ratio is at most 0.25. With TATV, the enrichment ratio is 13.6. Regarding KANV, the enrichment ratio was at most 0.25. Regarding YFEP, the enrichment ratio is at most 0.25. On to NMRI, for which the enrichment ratio is at most 0.25. For the variant YHGP, the enrichment ratio was at most 0.25. Turning to TWHF, the enrichment ratio was at most 0.25. For the variant LTFD, the enrichment ratio is at most 0.25. The figure for HWNR is at most 0.25; for WEAV it is at most 0.25.

For the variant KAMP, the enrichment ratio is at most 0.25. Regarding WWAY, the enrichment ratio was at most 0.25.

With LLHT, the enrichment ratio is at most 0.25.

With HMSL, the enrichment ratio was at most 0.25.

Regarding PQVE, the enrichment ratio was at most 0.25. On to HHWE, for which the enrichment ratio is at most 0.25. With TAQS, the enrichment ratio was 14.2. As to IAGF, the enrichment ratio was at most 0.25. Turning to LQQS, the enrichment ratio is at most 0.25. In the case of LQQF, the enrichment ratio was at most 0.25. In the case of TAGF, the enrichment ratio stood at 13.2. In the case of TAPV, the enrichment ratio is at most 0.25. Consider TAHF, for which the enrichment ratio came to 10.3. The figure for YAGF is at most 0.25.
